Compound activity: PubChem, Broad Institute
ARNT-TACC3 inh – disrupts binding between human ARNT and TACC3; Q9Y6A5; AlphaScreen His-ARNT PAS-B/GST-TACC3 binding, luminescence; TACC3 fragment carries E629A point mutation; inhibition, % at 9.99 µM; actives 0.66% (n = 390,000); AID 623870;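 active = mean inhibition of replicates at least 50% and at least half of replicates each reaching 50%; inconclusive = half or more replicates reach 50% but mean below 50%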;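 note: 0% = complete ARNT plus TACC3 wells and 100% = ARNT alone without TACC3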
ERAP1 HTS inh – blocks human ERAP1 aminopeptidase activity. recombinant ERAP1, Leu-AMC fluorescence, 60 min. AID 652197. Q9NZ08. actives 0.15% (n = 340,000). inhibition, % at 10.7 µM;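 active = mean replicate inhibition of at least 30%, or all replicates individually reaching that 30% level; inactive = mean below 30% and not every replicate reaching it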;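 note: 0% = neutral control wells and 100% = L-leucinethiol positive control wells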
Target sequence (Q9NZ08 whole entry, looked up): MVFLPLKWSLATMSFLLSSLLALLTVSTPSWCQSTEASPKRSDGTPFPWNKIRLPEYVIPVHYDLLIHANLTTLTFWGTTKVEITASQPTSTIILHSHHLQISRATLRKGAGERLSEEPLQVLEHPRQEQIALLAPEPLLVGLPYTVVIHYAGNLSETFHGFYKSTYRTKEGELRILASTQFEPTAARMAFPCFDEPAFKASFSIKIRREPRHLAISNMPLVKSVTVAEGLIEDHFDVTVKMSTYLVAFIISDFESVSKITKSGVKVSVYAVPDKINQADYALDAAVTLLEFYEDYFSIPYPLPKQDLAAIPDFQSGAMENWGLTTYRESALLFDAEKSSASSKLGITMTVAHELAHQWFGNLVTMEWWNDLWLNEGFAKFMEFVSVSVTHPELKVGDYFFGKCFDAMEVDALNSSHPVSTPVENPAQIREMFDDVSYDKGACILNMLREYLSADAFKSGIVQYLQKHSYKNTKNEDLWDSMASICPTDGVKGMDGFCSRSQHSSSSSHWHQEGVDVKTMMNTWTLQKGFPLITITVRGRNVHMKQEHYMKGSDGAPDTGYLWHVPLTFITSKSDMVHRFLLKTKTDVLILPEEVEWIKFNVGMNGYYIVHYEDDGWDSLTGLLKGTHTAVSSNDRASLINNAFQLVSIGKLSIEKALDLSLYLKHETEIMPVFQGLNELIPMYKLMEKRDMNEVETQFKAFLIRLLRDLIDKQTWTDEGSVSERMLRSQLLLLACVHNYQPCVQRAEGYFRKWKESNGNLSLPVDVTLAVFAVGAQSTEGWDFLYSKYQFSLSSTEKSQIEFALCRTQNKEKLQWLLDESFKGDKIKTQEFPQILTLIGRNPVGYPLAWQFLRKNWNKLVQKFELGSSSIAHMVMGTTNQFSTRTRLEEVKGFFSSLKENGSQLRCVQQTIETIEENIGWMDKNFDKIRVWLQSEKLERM
rRNA inh HTS – inhibits bacterial ribosomal RNA function over humanized ribosomes; E. coli WT GFP vs humanized-ribosome RFP mutants, fluorescence, 24 h; active compounds read low; DMSO median 0, no signal -100; GFP signal change (wild-type ribosome), % (test concentration not listed); actives 1.6% (n = 350,000); AID 720706;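 active = significant combined selectivity score with lowered wild-type GFP, culture density cut under 30%, mutant RFP and density less affected; inactive = any of these conditions unmet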
F508del corr – CFTR F508del correction in bronchial cells | CFBE cells, YFP halide quenching; stimulated with forskolin plus potentiator P3; % fluorescence drop versus neutral controls | activity (quench increase), % at 7.58 µM | actives 0.36% (n = 350,000);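 active = mean added fluorescence quench of at least 8% versus neutral control, with both replicates also reaching 8%; inconclusive = only one of the mean or replicate conditions met; inactive = mean below 8% and not both replicates reaching 8%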;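 note: cells transiently co-express mutant CFTR-F508del with the halide-sensitive YFP; corrector assay measuring rescue of mutant channel to the surface after 24 h compound exposure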
PvdQ inh – blocks Pseudomonas aeruginosa PvdQ acylase activity; inhibition, % at 10 µM; purified PvdQ acylase, fluorescence plate reader; AID 488965; actives 0.063% (n = 340,000); in the data active = inhibition above about 30%, passing the limit was not always enough; inconclusive = no clear call, values can overlap the other calls;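 note: 0% = vehicle neutral wells and 100% = reference inhibitor wells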
Numbers without * were called inactive; ? = inconclusive; · = no result shown. Shown are actives, neighbours in structure and some others; about 2.1% of the full set was active somewhere.

SMILES	ARNT-TACC3 inh	ERAP1 HTS inh	rRNA inh HTS	F508del corr	PvdQ inh
COC(CNC(=O)c1ccc2nc(-c3cccs3)c(-c3cccs3)nc2c1)OC	-15	3	-22*	0	-13
O=C(CN1C(=O)c2ccccc2C1=O)OCC(=O)c1ccc(F)cc1	-3	2	16	-1	-2
C[C@H]1CN([C@@H](C)CO)C(=O)c2cc(C#CC3CCCC3)cnc2O[C@@H]1CN(C)C(=O)Nc1ccccc1	-4	1	1	1	·
Cc1ccc(S(=O)(=O)NNC(=O)Nc2ccc([N+](=O)[O-])cc2)c(C)c1	-3	1	-23*	-2	-6
CCc1ccc(/C=C\C(=O)N2CCCC2)cc1	-15	-4	-19*	·	-6
CC(C)CC#Cc1cnc2c(c1)C(=O)N([C@H](C)CO)C[C@H](C)[C@@H](CN(C)C(=O)c1ccccc1F)O2	·	·	0	-4	·
COc1ccc(/C=N/NC(=O)Cn2nc([N+](=O)[O-])cc2C)c(OC)c1OC	-4	·	16	0	-4
C[C@H](CO)N1C[C@H](C)[C@@H](CN(C)C)Oc2ccc(NC(=O)Nc3cccc4ccccc34)cc2C1=O	·	·	2	2	·
COc1cccc(-c2ccc([C@H]3[C@@H](CO)N(C(=O)Cc4ccncc4)[C@H]3C#N)cc2)c1	1	-5	-5	-3	·
COc1cccc2cc(C(C)N(CCCN3CCOCC3)C(=S)Nc3c(C)cccc3C)oc12 (stereo not given)	13	·	-1	-1	-7
COc1cc([N+](=O)[O-])ccc1NC(=S)NNC(=O)c1ccc2c(c1)OCO2	18	6	-17*	1	1
COc1cc(-c2nc3c4ccccc4nc(=S)n3[nH]2)cc(OC)c1OC	-5	1	1	1	-17
CC(C)Nc1nnc(SCC(=O)Nc2ccc3c(c2)C(=O)c2ccccc2C3=O)s1	3	·	·	·	-8
COc1cc(NC(=O)C/C(C)=N/NC(=O)C(=O)NCCO)c(OC)cc1Cl	13	0	-52*	0	0
COc1ccc(NC(=O)Nc2cccc3c2O[C@H](CN(C)S(=O)(=O)c2ccc(Cl)cc2)[C@H](C)CN([C@@H](C)CO)C3=O)cc1	1	1	-23*	-2	·
O=C(Nc1nnc(-c2ccccn2)o1)c1ccc(Br)cc1	24	0	-32	0	-9
CC(C)(C)NC(=O)CCN(/N=C/c1ccc([N+](=O)[O-])o1)C1=NS(=O)(=O)c2ccccc21	79*	-3	·	·	20
O=C1C(C=NCc2ccccn2)=C(O)c2ccccc21	66*	8	5	0	1
Cc1nnc(NC(=O)CSc2ccc3nnc(-c4ccccn4)n3n2)s1	40	-1	7	-1	-20
C=CCOc1ccc(/C=C2\SC(=S)N(C(C(=O)O)c3ccccc3)C2=O)cc1 (stereo not given)	6	34*	-42*	-3	4
c1ccc(N2CCN(c3nc(-c4ccccn4)nc4ccccc34)CC2)cc1	·	1	-54	·	8
Cc1ccc(C(=O)NC(C#N)=C(Cl)Cl)cc1	·	5	-27*	7	·
Cc1c(C(=O)N/N=C/c2c(O)ccc3ccccc23)nnn1-c1nonc1N	-10	-1	7	14*	2
Cc1ccc(-n2nc(C(=O)NN)c(C)c(C#N)c2=O)cc1Cl	-3	-3	1	-1	-7
C[C@H]1CN([C@@H](C)CO)C(=O)Cc2cc(NS(=O)(=O)c3ccccc3)ccc2O[C@@H]1CN(C)S(=O)(=O)c1cccs1	-6	2	-3	-5	·
SMILES	ARNT-TACC3 inh	ERAP1 HTS inh	rRNA inh HTS	F508del corr	PvdQ inh
O=C1CN(S(=O)(=O)Cc2ccccc2)C[C@H]2[C@H](c3ccc(C#Cc4ccc(F)cc4)cc3)[C@@H](CO)N12	·	-3	7	6	·
CC(C)CC#Cc1cnc2c(c1)C(=O)N([C@@H](C)CO)C[C@@H](C)[C@H](CN(C)C(=O)Cc1ccccc1)O2	7	0	-4	2	·
Cc1ccc(S(=O)(=O)N(CC(=O)NCc2ccco2)C2CCCCC2)cc1	-5	0	-28*	2	-2
Cc1noc(C)c1NC(=O)N(C)C[C@H]1OCCCC[C@H](C)Oc2ccc(NS(=O)(=O)c3ccc(F)cc3)cc2C(=O)N([C@H](C)CO)C[C@@H]1C	-10	-7	-2	3	·
Cn1c(=O)c(-c2cc(=O)[nH][nH]2)c(O)c2ccccc21	·	0	-34*	-1	-10
CCc1cccc(NC(=O)COC(=O)c2cc([N+](=O)[O-])ccc2N2CCOCC2)c1	·	3	9	9.1*	-12
CCC(=O)N(C)C[C@@H]1Oc2ncc(-c3ccccc3F)cc2C(=O)N([C@@H](C)CO)C[C@H]1C	-3	-1	-5	0	·
COc1ccc(C(=O)NCC(c2ccco2)N2CCc3ccccc32)c(OC)c1 (stereo not given)	0	-3	-24*	5	-16
COc1cc(NC(=S)Nc2ncccc2C)cc(OC)c1OC	12	0	-21*	2	-11
CCOC1=C2CN(S(=O)(=O)c3ccc(C)cc3)CC[C@@H]2N(S(=O)(=O)c2ccc(C)cc2)[C@H](c2ccccc2)C1	·	0	8	12*	·
C[C@@H]1CN([C@H](C)CO)S(=O)(=O)c2ccc(C#CC3CC3)cc2O[C@H]1CN(C)Cc1ccccn1	2	2	-26	17*	·
Cc1ccc(-c2nnc(Nc3ccc(CC(N)=O)cc3)c3ccccc23)cc1S(=O)(=O)NCC1CCCO1 (stereo not given)	12	2	-31*	-1	-4
COc1ccccc1-c1cnc2c(c1)C(=O)N([C@H](C)CO)C[C@H](C)[C@H](CN(C)C(C)=O)O2	-1	-2	1	-1	·
CC(C)[C@H](C)NC(=O)N(C)C[C@H]1OCc2ccccc2-c2ccccc2C(=O)N([C@@H](C)CO)C[C@H]1C	·	·	2	·	·
CC[n+]1c(C)sc2c(C)cc(C)cc21	·	21	12	·	-18
Cc1ncc(CN2CCCC(C(=O)Nc3ccc(-c4cccc(F)c4)cc3)C2)cn1 (stereo not given)	-8	0	-7	-4	-18
C#CCOCCOCCOCCNc1nc(N2CCN(C(=O)[C@H](CCCCN)n3cc([C@@H](N)CC(C)C)nn3)CC2)nc(N2CCN(C(=O)[C@H](Cc3cc4ccccc4[nH]3)n3cc([C@@H](N)Cc4ccc(O)cc4)nn3)CC2)n1	46*	·	·	·	-13
CCOC(=O)C(C)Sc1nnc2n1C(C)(C)Cc1ccccc1-2 (stereo not given)	0	2	-22*	·	-12
COc1ccc(NCC(=O)n2c(C)c(C)c3ccccc32)cc1	6	5	-4	9.4*	-10
C[C@@H]1CCCCO[C@H](CN(C)C(=O)CCCN(C)C)[C@H](C)CN([C@@H](C)CO)C(=O)c2cc(NC(=O)Nc3ccc(C(F)(F)F)cc3)ccc2O1	0	·	-49	0	·
Cn1c(N2CCN(C(c3ccccc3)c3ccccc3)CC2)nc2ccccc21	22	-6	-26*	-11	17
O=C(C1CCCC1)N1CC2(C1)[C@@H](c1ccccc1)[C@@H](CO)N2C(=O)CC1CC1	·	-1	1	2	·
COCC(=O)Nc1ccc2c(c1)[C@@H]1C[C@H](CC(=O)NC3CCCC3)O[C@H](CO)[C@@H]1O2	-8	2	-1	1	·
